For test [1], the system named is Jurkat. Description: mean cell size (FSC-A) relative to DMSO control (fraction of control); higher = larger cells. The note with it: 48 h. The essentials: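 Jurkat cells at 600 cells/µl were incubated for 1 h and then treated for 48h with the Enzo Screen-Well FDA Approved Drug Library v2.0 at 25µM, with DMSO at 0.9% (v/v) final. Compounds that reduced counts below 20% of controls were retested in 10-fold dilutions down to 25nM. Cell count and mean cell size, taken as forward scatter area, were measured by flow cytometry relative to solvent-only controls. Each plate carried 6-12 controls, and values are means of 3 biological replicates.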

In test [2] the test system is Jurkat. The experiment in a line: cell count relative to DMSO control (fraction of control); higher = more cells (less growth inhibition). Conditions: 48 h.

Where a name gives a salt, the structure may show the parent alone. ± gives the standard deviation.

Consider eight molecules from the supplement of paper PMC4709259.

As for `CC(=O)OCC(=O)[C@@]1(O)CC[C@H]2[C@@H]3CCC4=CC(=O)CC[C@]4(C)[C@H]3[C@@H](O)C[C@@]21C` [Hydrocortisone Acetate] (concentration: 25 µM), the mean cell size in the test with Jurkat [1] turned out to be 0.959 ± 0.045. Besides, the cell count in the test on Jurkat [2] came out at 0.716 ± 0.12.

In the test on Jurkat [1], `Cc1onc(-c2c(Cl)cccc2Cl)c1C(=O)N[C@@H]1C(=O)N2[C@@H]1SC(C)(C)[C@@H]2C(=O)O` [Dicloxacillin·Na Salt Monohydrate] (concentration: 25 µM) came in with a mean cell size of 0.939 ± 0.0097. This molecule also registered a cell count in the test on Jurkat [2] of 1.07 ± 0.06.

Turning to `CN1[C@@H]2CC[C@H]1C[C@@H](OC(c1ccccc1)c1ccccc1)C2` [Benztropine Mesylate] (concentration: 25 µM), the mean cell size in the test on Jurkat [1] was found to be 0.976 ± 0.054. The cell count with Jurkat [2] turned out to be 0.666 ± 0.17.

Regarding `Cc1ccc(N(CC2=NCCN2)c2cccc(O)c2)cc1` [Phentolamine·HCl] (concentration: 25 µM), the mean cell size with Jurkat [1] is 1.09 ± 0.072. The cell count in the test on Jurkat [2] stood at 0.612 ± 0.16.

In the test on Jurkat [1], `O=C(CCCN1CCC(O)(c2ccc(Cl)cc2)CC1)c1ccc(F)cc1` [Haloperidol] (concentration: 25 µM) returned a mean cell size of 1.04 ± 0.057. The molecule further displayed a cell count with Jurkat [2] of 0.609 ± 0.16.

For the molecule `Cc1ccnc2c1NC(=O)c1cccnc1N2C1CC1` [Nevirapine] (concentration: 25 µM), the mean cell size in the test with Jurkat [1] amounted to 0.924 ± 0.051. Besides, in the test on Jurkat [2], the cell count is 0.476 ± 0.11.

For the molecule `O=C1N=C(O)CN1N=Cc1ccc(-c2ccc([N+](=O)[O-])cc2)o1` [Dantrolene·Na] (concentration: 25 µM), in the test with Jurkat [1], the mean cell size was found to be 1 ± 0.021. In addition, the cell count in the test with Jurkat [2] turned out to be 0.837 ± 0.068.

Molecule `CC(=O)[C@]1(O)Cc2c(O)c3c(c(O)c2[C@@H](O[C@H]2C[C@H](N)[C@H](O)[C@H](C)O2)C1)C(=O)c1ccccc1C3=O` [Idarubicin·HCl] (concentration: 25 nM) registered a mean cell size in the test on Jurkat [1] of 1.01 ± 0.047. This molecule also showed a cell count with Jurkat [2] of 0.622 ± 0.11.
